# Compound activity from PubChem.
# The list is not random: actives were taken first. Their share in the collection is about 0.9%.
# SRC3 TRFRET art: flags TR-FRET format artefacts in PPARgamma SRC-3 recruitment agonist screen | TR-FRET artefact counter-screen, PPARgamma/SRC-3 format; active compounds read high | TR-FRET ratio at 8 µM | 99,000 tested, 0.39% active; in the data active means TR-FRET ratio above about 2000
# SRC1 TRFRET art: TR-FRET artefact, counter-screen to PPARgamma/SRC-1 agonist assay; TR-FRET ratio at 8 µM; TR-FRET detection artefact counter-screen, emission ratio; active compounds read high; 99,000 tested, 0.34% active; AID 1051; in the data active means TR-FRET ratio above about 2300
# PPARg SRC2 recr: promotes SRC-2 coactivator recruitment by human PPARgamma. 200,000 tested, 0.34% active. PPARgamma LBD-SRC-2 recruitment, biochemical. AID 1032. P37231. activation, % at 8 µM;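 further: 0% = vehicle and 100% = reference agonist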
# PPARg SRC-3 ag: PPARgamma-driven SRC-3 recruitment agonism; AID 731; biochemical PPARgamma/SRC-3 coactivator recruitment assay; activation, % at 8 µM; 200,000 tested, 0.26% active; in the data active means activation above about 23%;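 further: 0% = DMSO and 100% = reference agonist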
# SRC2 TRFRET art: flags TR-FRET format artefacts in PPARgamma SRC-2 recruitment agonist screen. AID 1049. TR-FRET artefact counter-screen; active compounds read high. 200,000 tested, 0.4% active. TR-FRET ratio at 8 µM; in the data active means TR-FRET ratio above about 2000
# PPARg SRC1 recr: promotes SRC-1 coactivator recruitment by human PPARgamma | 200,000 tested, 0.41% active | AID 631 | activation, % at 8 µM | PPARgamma-SRC-1 coactivator recruitment biochemical assay; in the data active means activation above about 19%;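 further: 0% = DMSO and 100% = reference agonist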
# PPARg SRC2 ag: confirmation of agonists of SRC-2 recruitment by human PPARgamma. shares compounds with PPARg SRC-3 ag. biochemical SRC-2 recruitment by PPARgamma. activation, % at 8 µM. 790 tested, 52% active. AID 1297;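 further: 0% = vehicle alone and 100% = reference agonist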
# PPARg SRC1 ag: confirmation of agonists of SRC-1 recruitment by human PPARgamma; PPARgamma–SRC-1 coactivator recruitment biochemical assay; activation, % at 8 µM; AID 1300; 790 tested, 43% active; shares compounds with PPARg SRC-3 ag; in the data active means activation above about 20%;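 further: 0% = vehicle wells and 100% = reference agonist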
# PPARg SRC3 ag: confirmation of agonists of SRC-3 recruitment by human PPARgamma; shares compounds with PPARg SRC-3 ag; biochemical PPARgamma-SRC-3 coactivator recruitment, agonist mode; activation, % at 8 µM; 790 tested, 29% active; in the data active means activation above about 24%;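 further: 0% = vehicle wells and 100% = reference agonist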
# An asterisk follows results filed as active; x = no result shown. Unless noted, no stated cut-off is given here; in the data, active means activation above about 22%; inactive means the rest.
SMILES,SRC3 TRFRET art,SRC1 TRFRET art,PPARg SRC2 recr,PPARg SRC-3 ag,SRC2 TRFRET art,PPARg SRC1 recr,PPARg SRC2 ag,PPARg SRC1 ag,PPARg SRC3 ag
CCOC(=O)c1c(-c2cccs2)csc1NC(=O)CCCC(=O)O,x,x,25.0*,19.4,2153*,12.9,25.0*,19.1,19.4
COc1cccc(C(=O)NCC(=O)N/N=C/c2cccs2)c1,1471,1565,2.3,-0.5,1606,0.7,x,x,x
Cc1nc2scc(-c3ccccc3)c2c(=O)n1N=C1C=CC(=O)C=C1,1556,1523,25.7*,35.2*,1437,39.4*,39.0*,37.7*,30.6*
Cc1c(Cl)c(-c2n[nH]c(=S)n2-c2ccccc2)nn1C,2138*,2260,23.7*,16.8,2128*,19.9,25.0*,17.6,18.4
CC(C)Cn1[nH]c2c3c(ccc2c1=O)C(=O)c1ccccc1C3=O,x,x,20.0,26.0*,1610,15.3,5.0,4.2,4.7
CCOC(=O)c1c(NC(=S)Nc2ccc(OC)cc2)sc2c1CCC2,1631,1583,7.5,1.0,1599,-0.3,x,x,x
O=[N+]([O-])c1ccc(C2Nc3cccc4cccc(c34)N2)cc1,1578,1856,17.0,6.8,1698,20.8*,4.6,1.4,2.6
O=C(Nc1ccc(-c2nc3ccc(NC(=O)c4cccs4)cc3[nH]2)cc1)c1cccs1,x,x,27.4*,11.6,1552,20.7*,10.7,1.4,4.6
COc1ccc2cc(CCN3C(=O)c4ccccc4C3=O)c(=O)[nH]c2c1,1665,1756,1.3,-0.7,1357,3.9,x,x,x
CCOc1ccc2c(c1)nc(SCC(=O)c1ccc(Br)s1)n2C,x,x,28.8*,28.4*,1968,19.7*,35.3*,25.6*,25.1*
O=C(CCNC(=O)c1ccc([N+](=O)[O-])cc1)Nc1ccc(N2CCOCC2)cc1N1CCOCC1,1672,2042,5.0,-2.7,1732,4.2,x,x,x
CN1/C(=C\C(=S)NC(=O)c2ccccc2Cl)C(C)(C)c2ccccc21,1615,1647,-1.6,0.0,1473,-3.6,x,x,x
N#Cc1cc(C(=O)c2cc(Br)ccc2O)cn(Cc2ccccc2)c1=O,1805,2306,14.0,7.6,1955,31.3*,27.3*,23.1*,17.7
CCC(C)(C)NC(=O)C(c1ccncc1)N(C(=O)Cn1nnc2ccccc21)c1cc2c(cc1C(C)=O)OCO2 (configuration not stated),1544,1895,3.1,-0.2,1514,0.6,x,x,x
CN(C)c1ccc(/C=C/C=C2/SC(=S)N(c3ccccc3)C2=O)cc1,x,x,12.9,9.3,1683,19.8*,30.2*,21.3*,18.9
CSc1ccccc1NC(=O)CN(C)CC(=O)Nc1c(F)cccc1F,1678,1784,7.0,2.8,1494,-2.5,x,x,x
O=C1c2ccccc2CC1Sc1nnc(-c2ccncc2)o1 (configuration not stated),x,x,0.8,-4.2,1537,-8.8,x,x,x
Cc1nn(C)c(=O)n1N(C)c1ncc(C(F)(F)F)cc1Cl,1687,2001,14.3,5.1,1886,5.6,x,x,x
S=c1nc(-c2cccc(Cl)c2)[nH][nH]1,2145*,2102,28.1*,7.3,1956,15.5,24.4*,20.9*,17.3
COc1ccc(C2OC(=O)CC2C(=O)NCc2ccccc2Cl)cc1OC (configuration not stated),1487,1683,0.6,-0.8,1419,1.4,x,x,x
COc1ccc(-n2ncc3c(NC(C)C)ncnc32)cc1,x,x,6.1,7.7,1605,18.9*,5.8,4.4,0.6
COC(=O)NCN1C(=O)C2C3C=CC(C3)C2C1=O (configuration not stated),1653,2043,6.1,-3.9,1576,6.8,x,x,x
COC(=O)c1nnn(-c2ccccc2)c1N,x,x,1.3,0.9,1453,-1.1,x,x,x
CCn1c(=O)cc(SCC(=O)NCCCN2CCN(c3ccccc3F)CC2)c2ccccc21,x,x,78.5*,96.2*,3692*,64.6*,41.9*,27.3*,28.5*
CCn1c(=O)cc(SCC(=O)NCCCN2CCC(C)CC2)c2ccccc21,1905,2386*,25.8*,8.9,1872,13.5,20.9,13.0,12.4
SMILES,SRC3 TRFRET art,SRC1 TRFRET art,PPARg SRC2 recr,PPARg SRC-3 ag,SRC2 TRFRET art,PPARg SRC1 recr,PPARg SRC2 ag,PPARg SRC1 ag,PPARg SRC3 ag
Cc1ccc(C(=O)CSc2nc(-c3ccccc3)ccc2C#N)cc1,1806,2016,5.3,0.8,1714,9.1,x,x,x
CCN(CC)c1ccc(C=Nc2ccccc2)c(O)c1,x,x,5.8,10.3,1517,-3.6,x,x,x
O=c1c(Br)c(Br)cnn1-c1ccccc1,2406*,2662*,33.7*,31.6*,2405*,37.8*,28.7*,17.2,19.7
Cc1ccc(S(=O)(=O)N2CCOCC2)cc1NC(=O)CSc1nnc2cc(C)c3ccccc3n12,1734,2009,8.1,3.1,1791,4.8,x,x,x
Cc1ccccc1N1C(=O)CN(Cc2sccc2C)C1=S,1668,1798,4.0,0.8,1424,-9.2,x,x,x
COc1cccc(C2C(C(=O)c3ccc(C)o3)=C(O)C(=O)N2CCCN(C)C)c1 (configuration not stated),x,x,7.1,8.3,1772,0.0,x,x,x
CCOC(=O)c1cc(-c2ccc(N)cc2)sc1N,x,x,28.0*,15.9,1795,16.3,11.3,7.7,6.0
CSc1nc(Sc2ccccc2Cl)c2ccccc2n1,x,x,53.6*,48.1*,2566*,26.0*,34.2*,21.9*,24.4*
COc1ccc(OC)c(NC(=O)CC(NC(C)=O)c2ccccc2)c1 (configuration not stated),1596,1665,-2.3,1.2,1497,-8.1,x,x,x
CCC1=NN2C(=N)/C(=C\c3cccn3-c3cccc(Cl)c3)C(=O)N=C2S1,1603,1886,6.5,27.6*,1702,11.9,7.4,9.7,12.7
CCOC(=O)CCS(=O)(=O)c1nc(-c2ccccc2)cc(C(F)(F)F)n1,x,x,15.1,12.7,1475,15.4,x,x,x
CCOC(=O)c1c(NC(=O)CSc2nnc(-c3ccc(C)cc3)o2)sc(C(C)=O)c1C,x,x,-4.2,3.0,1483,8.7,x,x,x
COc1ccc2nc(C)cc(SCC(=O)NNC(=O)COc3ccc(C)cc3)c2c1,x,x,16.1,11.0,1879,15.6,x,x,x
Cc1ccc(NC(=O)C2CCCN2C(=O)NC2CCCCC2)cc1 (configuration not stated),1599,1944,1.9,2.2,1672,6.2,x,x,x
CCOC(=O)c1sc(-c2ccc(Br)cc2)cc1N,x,x,15.1,6.1,1901,4.7,x,x,x
